From PubChem BioAssay (NCATS)
Results filed as inconclusive are left out. The source made the active and inactive calls. Calls come from the whole dose curve; as a rule, active = well fitted inhibition curve with a large enough effect; inconclusive = small, poorly fitted or top-dose-only effect; inactive = flat fitted curve, though single readings scatter.

Key:
Test in all cases: Cytotoxic Profiling of Annotated Libraries Using Quantitative High-Throughput Screening (AID 1296008); note: nearly all actives have a fitted effect of over 60% in size
Settings in all cases: Five cell lines viability, CellTiter-Glo ATP luminescence, 48-72 h; max response: active compounds read low
[1] = test system: CRL-7250
Outline: (§1)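 Cells exposed to compounds for 48 or 72 hr at 37 degrees Celsius. Viability read as ATP-coupled luminescence with CellTiter-Glo after 10 min at room temperature.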

[2] = test system: HEK293
Outline: as §1

[3] = test system: HaCat
Outline: as §1

[4] = test system: KB-3-1
Outline: as §1

[5] = test system: NIH3T3
Outline: as §1

Measured: max response
% is set by controls: 0 for no effect and ±100 for the full control effect.

CC(=O)OC[C@@]12[C@H](O)C[C@@H](C)[C@]3(C[C@@H](c4ccoc4)OC3=O)[C@H]1C[C@H](O)C[C@]21CO1
inactive: [1] | [2] | [3] | [4] | [5]

O=C(O[C@H]1[C@@H]2C=CO[C@@H](O[C@@H]3O[C@H](CO)[C@@H](O)[C@H](O)[C@H]3O)[C@@H]2[C@@]2(CO)O[C@@H]12)c1ccc(O)c(O)c1
inactive: [1] | [2] | [3] | [4] 4.32% | [5]

C[C@@H]1O[C@@H](OC[C@H]2O[C@@H](OCC3CCC4CC3C4(C)C)[C@H](O)[C@@H](O)[C@@H]2O)[C@H](O)[C@H](O)[C@H]1O (stereo not given in full)
inactive: [1] -0.807% | [2] | [3] | [4] 6.44% | [5] -1.43%

O=C(/C=C/c1ccc(O)cc1)OC[C@]12O[C@H]1[C@@H](O)[C@@H]1C=CO[C@@H](O[C@@H]3O[C@H](CO)[C@@H](O)[C@H](O)[C@H]3O)[C@@H]12
inactive: [1] -7.12% | [2] | [3] | [4] 8.48% | [5]

Cc1nnc(C(C)C)n1C1CC2CCC(C1)N2CC[C@H](NC(=O)C1CCC(F)(F)CC1)c1ccccc1 (stereo not given in full)
inactive: [1] | [2] | [3] | [4] -4.91% | [5]

CC1CCC2(NC1)OC1C(=O)C3C4CCC5CC(O[C@@H]6O[C@H](CO)[C@@H](O)[C@H](O)[C@H]6O[C@@H]6O[C@@H](C)[C@H](O)[C@@H](O)[C@H]6O)CCC5(C)C4CCC3(C)C1C2C (stereo not given in full)
inactive: [1] | [2] | [3] | [4] -4.49% | [5] -2.88%

CC1OC(OC2C(O)C(C(=O)O)OC(OC3CCC4(C)C(CCC5(C)C4C=CC4=C6CC(C)(C)CC(O)C6(C)CCC45C)C3(C)C)C2OC2OCC(O)C(O)C2O)C(O)C(O)C1O (stereo not given)
inactive: [1] -1.54% | [2] | [3] | [4] 1.62% | [5]

CN1C(=O)N[C@@H](Cc2c[nH]c3c(Cl)cccc23)C1=O
inactive: [1] -3.21% | [2] | [3] -0.267% | [4] -1.43% | [5]

O=S(=O)(NC1CCNCC1)c1cc(S(=O)(=O)c2ccccc2)ccc1C(F)(F)F
inactive: [1] 1.06% | [2] | [3] | [4] 3.12% | [5]

COc1cc(C)c(C(=O)O[C@H]2[C@@H](O)[C@H](n3ccc(=O)[nH]c3=O)O[C@@H]2CO)c(OC)c1
inactive: [1] -3.82% | [2] | [3] | [4] -4.86% | [5] -2.57%

COc1ccccc1-n1c(SCC(=O)Nc2nc3ccc(C)cc3s2)nc2c(c1=O)SCC2
inactive: [1] 2.47% | [2] | [3] -3.57% | [4] 6.25% | [5] 3.32%

O=c1ccn(C2OC(CO)C(O)C2O)c(=O)[nH]1 (stereo not given)
inactive: [1] | [2] | [3] | [4] | [5] 1.59%

CC(=O)N1c2ccccc2C2(O)CC3C(=O)NC(CC(C)C)C(=O)N3C12 (stereo not given)
inactive: [1] 1.79% | [2] | [3] | [4] 2.12% | [5] 1.77%

Cn1c(=O)c2nc(/C=C/c3cccc(Cl)c3)n(C)c2n(C)c1=O
inactive: [1] | [2] | [3] -5.76% | [4] | [5] -2.68%

NC(=O)[C@H]1CCCCc2c1[nH]c1ccc(Cl)cc21
inactive: [1] | [2] | [3] -14.2% | [4] 7.59% | [5] 4.7%

C/C(=C\CCC(C(=O)O)C1CCC2(C)C3=C(CCC12C)C1(C)CCC(=O)C(C)(C)C1CC3)C(=O)O (stereo not given)
inactive: [1] -10.7% | [2] | [3] 0.998% | [4] | [5]

CC(=O)C1CCC2(C)C3=C(CCC12C)C1(C)CCC(=O)C(C)(C)C1CC3 (stereo not given)
inactive: [1] -8.18% | [2] | [3] | [4] | [5] -0.504%

CC(=O)O[C@@H]1[C@@H](OC(=O)/C=C/c2ccccc2)[C@H](C)O[C@@H](O[C@H]2[C@@H]3C=CO[C@@H](O[C@@H]4O[C@H](CO)[C@@H](O)[C@H](O)[C@H]4O)[C@@H]3[C@@]3(CO)O[C@@H]23)[C@@H]1OC(C)=O
inactive: [1] -9.67% | [2] | [3] -6.34% | [4] 5.32% | [5]

CCn1cc(C2=NOC(C(=O)Nc3c(C)n(C)n(-c4ccccc4)c3=O)C2)c(C)n1 (stereo not given)
inactive: [1] 1.73% | [2] | [3] -4.53% | [4] | [5] 2.09%
